Most compounds without a hit are left out; they make up all but 11% or so of the library.
AMA1 RON2 block = disrupts binding of P. falciparum AMA1 to RON2; AlphaScreen AMA1-biotinylated RON2 peptide binding; Potency, µM (top dose mostly 58.2 µM), without a hit: at the top dose activity change, negative = inhibition, most hits filed as inhibitors; 360,000 compounds, 0.2% hits;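 also: 0% = vehicle wells and -100% = peptide control; nearly all actives have a fitted effect of over 45% in size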
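AMA1 (3D7) with his tag at 25 nM final met compounds first, then biotinylated RON2 peptide at 25 nM; detection used donor plus acceptor beads, 10 µg/mL apiece, read by AlphaScreen after 30 min at room temperature.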
AmpC inh no detg = inhibitors of E. coli AmpC beta-lactamase without detergent. AmpC nitrocefin hydrolysis, absorbance 480 nm, 0.0001% Triton. Potency, µM (top dose mostly 57.1 µM), for inactives: at the highest dose activity change, negative = inhibition, actives largely listed as inhibitors. 330,000 compounds, 0.52% hits;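 also: plate controls were no compound for no effect and no enzyme for full effect; nearly all actives have a fitted effect of over 20% in size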
Target sequence (P00811 whole entry, looked up): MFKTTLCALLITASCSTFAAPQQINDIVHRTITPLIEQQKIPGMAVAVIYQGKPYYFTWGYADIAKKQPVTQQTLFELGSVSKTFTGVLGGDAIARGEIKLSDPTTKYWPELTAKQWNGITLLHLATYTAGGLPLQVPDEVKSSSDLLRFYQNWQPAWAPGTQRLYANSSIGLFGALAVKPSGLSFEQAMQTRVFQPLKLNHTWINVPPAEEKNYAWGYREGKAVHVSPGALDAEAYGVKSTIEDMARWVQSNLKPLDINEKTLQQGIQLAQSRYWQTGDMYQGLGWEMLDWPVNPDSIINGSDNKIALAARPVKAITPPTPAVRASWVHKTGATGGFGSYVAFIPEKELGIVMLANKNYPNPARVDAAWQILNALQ
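AmpC (5.3 nM in the dispensed reagent) in 20 mM phosphate pH 7.0 with 0.01% (detergent screen) or 0.0001% Triton X-100 was preincubated with compounds for 15 min at room temperature. Nitrocefin was then added from an 800 uM solution, and hydrolysis was followed at 480 nm.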
AmpC inh detg = inhibitors of E. coli AmpC beta-lactamase with detergent | P00811 | 370,000 compounds, 0.041% hits | AmpC hydrolysis of nitrocefin, absorbance 480 nm, 0.01% Triton | Potency, µM (doses to about 114 µM), for inactives: top-dose activity change, negative = inhibition, usual class: inhibitors;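 also: 0% = no-compound wells and -100% = no-enzyme wells; nearly all actives have a fitted effect of over 25% in size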
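20 mM phosphate pH 7.0 + 0.01% (detergent screen) or 0.0001% Triton X-100; 5.3 nM AmpC reagent; cpd preinc 15 min RT; nitrocefin (800 uM stock) to start; A480 q20 s × 4 min; Activity was normalised to no-enzyme and no-compound control wells.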
HCV inh = inhibitors of hepatitis C virus infection; Huh7.5.1 HCVcc-Cre infection, luciferase reporter, 44 h; Potency, µM (top dose mostly 41.8 µM), for the others: at the top dose activity change, negative = inhibition, usual class: inhibitors; 340,000 compounds, 3.4% hits
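1,000 cells/well; 4 h culture; + compound; + HCVcc-Cre (~0.5 moi); 44 h; luciferase substrate, RT 15 min; read 15 sec.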
Pf growth 96h = inhibits malaria parasite growth, 96 h; Potency, µM (highest dose often 28.7 µM), for the others: at the top dose activity change, negative = inhibition, most hits filed as inhibitors; 320,000 compounds, 6.9% hits; P. falciparum luciferase reporter growth, 96 h; AID 504834
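P. falciparum expressing integrated firefly luciferase, in erythrocytes at 2% hematocrit, 0.05% parasitemia, incubated with compounds 96 h at 37 C, 5% CO2. Growth inhibition read as loss of luminescence; two-generation exposure targets delayed-death apicoplast inhibitors.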
Pf growth 48h = inhibits P. falciparum growth in the first generation, 48 h. P. falciparum luciferase growth in erythrocytes, 48 h. Potency, µM (titrated, usually from 28.7 µM), for the others: at the top dose activity change, negative = inhibition, usual class: inhibitors. 310,000 compounds, 5.9% hits. AID 504832
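Here the parasites carry a stable luciferase gene and grow inside erythrocytes in Albumax-based RPMI medium with compound for one erythrocytic cycle. Activity is scored as loss of luminescent signal.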
* = called active by the depositor; ? = inconclusive; / = not tested or not shown; [ ] = another dose, or the depositor's remark. Calls follow the shape of the dose curve; as a rule, active = well fitted curve in the direction sought with a large enough effect; inconclusive = small, poorly fitted or top-dose-only effect, or another doubt; inactive = no such curve, though single readings can be large; an effect the other way counts as inactive or inconclusive. Unless noted, % is scaled to controls: 0 for no effect and ±100 for the full control effect; potency is read from the fitted curve at half-maximal effect.

SMILES | AMA1 RON2 block | AmpC inh no detg | AmpC inh detg | HCV inh | Pf growth 96h | Pf growth 48h
CCCN1C(=O)c2cc(C(=O)Nc3ccc(OC)cc3OC)ccc2C1Nc1ccc(OC)cc1OC (configuration not stated) | 14.1µM* | 156.2% | 0.1% | ? | ? | ?
CCN1C(=O)[C@H]2[C@@H](c3ccc(SC4CCCCC4)cc3)N[C@@](CC(C)C)(C(=O)OC)[C@H]2C1=O | 6.2% | 19.1% | -6.6% | ? | 2.94µM* | 11.7µM*
CCC1=C(OC(=O)N(CC)CC)N2C(=O)OC(=NCc3ccccc3)[C@]2(C)[C@H]2C1=CC[C@H]1C(=O)N(c3ccccc3)C(=O)[C@H]12 | -1.3% | 85.7% | 1.9% | -24.9% | 8.28µM* | 7.38µM*
O=C(COc1ccccc1[N+](=O)[O-])Nc1ccc(N2CCN(C(=O)c3cccs3)CC2)cc1 | -17.8% | 47.0% | -2.9% | 6.31µM* | -28.9% | 10.4µM*
Cc1cccc(CN2C(=O)CC(c3ccc(Cl)cc3)c3c(C)nn(-c4nc(C)cc(C)n4)c32)c1 (configuration not stated) | / | / | 21.4% | / | / | /
COc1c(C)cc(Br)cc1C(=O)Nc1cccc(NC(=O)c2ccco2)c1 | 0.7% | -8.2% | -2.6% | 6.31µM* | / | ?
CCOc1ccccc1CNC(=O)CCc1c(C)nn(-c2ccc(N3CCCCC3)nn2)c1C | / | / | 2.0% | / | / | /
COc1ccc(OC)c(NC(=O)Cc2ccc(NC3=NC4CS(=O)(=O)CC4S3)cc2)c1 (configuration not stated) | 13.0% | -0.2% | ? | -1.8% | 11.7µM* | 0.4%
CCOC(=O)C1CCN(C(c2cc3ccc(C)cc3[nH]c2=O)c2nnnn2C2CCCCC2)CC1 (configuration not stated) | -8.9% | -4.8% | -11.3% | -12.4% | / | 1.04µM*
COc1ccc(NC(=O)CSc2nc3ccccc3c(=O)n2CCCN2CCCCC2)c(OC)c1 | -4.0% | 47.6% | 4.8% | -28.4% | 9.28µM* | /
CCCCOc1ccc(/C=c2\sc3ncnn3c2=O)cc1 | 22.5% | 2.7% | -3.2% | -2.6% | 1.47µM* | 12.0%
CCOc1ccc(-n2cc(C(=O)c3cc(Cl)ccc3O)cc(C#N)c2=O)cc1 | 1.4% | -49.2% | 7.8% | 0.8% | ? | -25.7%
Brc1ccc2ncnc(NCc3ccccc3)c2c1 | 3.5% | -36.0% | -7.2% | 10µM* | 129.6% | ?
COc1ccc(OC)c(CN2CCC(Cc3ccccc3)CC2)c1 | -16.4% | -4.0% | 0.8% | -25.4% | ? | ?
CCOC(=O)C1CCN(C2CCN(Cc3nc(-c4ccccc4)no3)CC2)CC1 | -5.4% | 23.1% | 2.6% | ? | 1.47µM* | 10.2%
COc1ccc(C(CNC(=O)c2cccn2C)N2CCOCC2)cc1 (configuration not stated) | 79.4% | 14.0% | 5.0% | ? | 32.8% | 31.5%
CCc1cc2c(=O)[nH]c(-c3ccccn3)nc2s1 | -13.7% | -18.8% | 1.6% | ? | 3.29µM* | ?
Cc1cc(C)n(Cc2ccc(C(=O)N/N=C/c3ccc(-c4ccc([N+](=O)[O-])cc4)o3)o2)n1 | -15.0% | -25.4% | ? | ? | 5.22µM* | -9.5%
S=C(NCc1ccc(Cl)cc1)NC1CCN(Cc2ccccc2)CC1 | -4.3% | 3.1%[2.29 µM] | -10.2% | 3.98µM* | 23.2% | -13.0%
C=CC1CN2CCC1CC2c1[nH]c2ccccc2c1CCO (configuration not stated) | 1.1% | -26.5% | -10.1% | 1.2% | -3.7% | -6.8%
Cc1ccc(C(C)C)c(OCCNC(=S)Nc2cccc3ccccc23)c1 | -0.4% | -39.8% | 3.3% | 31.6µM* | ? | 9.28µM*
O=C(Nc1ccc(Nc2ccccc2)cc1)c1ccc(Cl)cc1 | -14.9% | / | / | ? | / | /
CSc1ccc(CCNC(=O)c2ccc(CS(=O)(=O)c3ccc(Br)cc3)o2)cc1 | / | / | 3.1% | / | / | /
CCC(=O)N1CCc2cc(Br)cc(S(=O)(=O)CCC(=O)Nc3ccc(CC)cc3)c21 | / | / | -10.3% | / | / | /
CCSc1nnc(NC(=O)C2(C)Cc3ccccc3C(=O)O2)s1 (configuration not stated) | -1.0% | -13.6% | 0.2% | -7.0% | -3.9% | 13.1µM*
SMILES | AMA1 RON2 block | AmpC inh no detg | AmpC inh detg | HCV inh | Pf growth 96h | Pf growth 48h
O=C1Cc2ccccc2N1c1c(Cl)cccc1Cl | -0.4% | -20.1% | -1.2% | 7.0% | 3.29µM* | -28.9%
Cc1ccc(NC(=O)C(=O)NCC(c2ccc3c(c2)OCO3)N2CCOCC2)c(C)c1 (configuration not stated) | / | / | 3.7% | / | / | /
Cc1cc(Cl)c(S(=O)(=O)N2CCN(c3ccccn3)CC2)cc1OCC(=O)NC1CCCCC1 | 2.2% | 36.2% | 3.0% | 10µM* | ? | 0.233µM*
O=C(CCSCc1cccc(Cl)c1)NCc1ccc(F)cc1Cl | / | / | -2.8% | / | / | /
COC(=O)c1sc(NC(=O)c2cc3nc(-c4ccc(Br)cc4)cc(C(F)(F)F)n3n2)c(C(=O)OC)c1C | / | / | -0.9% | / | / | /
Cc1ccc(C)c(NC(=O)c2cc(-c3ccccc3)nn2-c2ccccc2)c1 | -20.8% | -32.1% | -9.0% | 11.2µM* | ? | ?
COc1ccc(CNC(=O)Cc2ccc(NC(=O)N3CCSc4ncccc43)cc2)cc1OC | / | / | -0.1% | / | / | /
CCCc1nc(NCCCOCC)c2nnn(Cc3ccccc3)c2n1 | 2.6% | -3.3% | -11.7% | 1.6% | 11.7µM* | 5.3%
FC(F)(F)c1cccc(Cc2noc(CN3CCCC(OCc4ccccn4)C3)n2)c1 (configuration not stated) | -17.4% | 169.9% | 7.0% | 12.8% | 14.7µM* | -3.1%
Cc1ccc(-n2cc(C(=O)c3cc(Cl)ccc3O)cc(C#N)c2=O)cc1 | -0.2% | -36.3% | ? | ? | ? | 3.29µM*
Cc1ccccc1Cn1c(Oc2ccccc2F)nc2c1c(=O)n(C)c(=O)n2C | / | / | 8.3% | / | / | /
O=c1c2c([nH]c3ccccc13)CCC2 | 3.4% | -6.4% | 2.6% | 13.0% | -3.6% | ?
S=c1[nH]nc(-c2ccccc2)n1Cc1ccccc1 | 57.8% | -33.6% | ? | 30.1% | 0.415µM* | 15.9%
COc1cccc(CC2(CO)CCCN(Cc3sc(N4CCCC4)nc3Cl)C2)c1 (configuration not stated) | -7.0% | 42.9% | -3.4% | ? | 14.7µM* | ?

Assay outcomes: PubChem, National Center for Advancing Translational Sciences (NCATS)
